hgDAF-12 ag = agonists of H. glycines DAF-12 nuclear receptor; HEK293 GAL4-hgDAF12 UAS-luciferase reporter, agonist luminescence; normalized to butyrate control; activation, % at 6.8 µM; actives 1.8% (n = 370,000); AID 687014;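 active = activation above a cutoff set at the mean of all screened compounds plus 3 SD, cut at about 10% in these data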;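 also: 0% = DMSO wells and 100% = sodium butyrate wells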
ssDAF12 agonist = activates DAF-12 receptor from parasite S. stercoralis; HEK293 ssDAF-12/GRIP1 lit1-tk-luc reporter, luminescence; % of 3 µM dafachronic acid response; activation, % at 6.8 µM; actives 1% (n = 370,000);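 active = activation above the mean over all tested compounds plus 3 SD, cut at about 0.9% in these data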;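 also: 0% = DMSO-only wells and 100% = 3 µM delta7-dafachronic acid wells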
hcDAF12 agonist = H. contortus DAF-12 activation, primary screen; HEK293 hcDAF-12 lit1-tk-luc reporter, luminescence; 0% DMSO, 100% Δ7-dafachronic acid; AID 652067; activation, % at 6.8 µM; actives 1.4% (n = 370,000);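 active = activation above the mean of all tested compounds plus 3 SD, cut at about 5.5% in these data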;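 also: 100% = response to 3 µM Δ7-dafachronic acid high control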
DAX1 inh-1 = blocks DAX1 repression of SF-1 activated StAR promoter | HEK293T StAR-luciferase reporter, SF-1/DAX-1 repression relief | inhibition, % at 6.8 µM | actives 1.1% (n = 370,000) | AID 652010;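 active = inhibition above the mean over all tested compounds plus 3 SD, cut at about 3.6% in these data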;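 also: 0% = DAX-1 cells with DMSO and 100% = cells lacking DAX-1 with DMSO; higher inhibition means more luminescence from relief of DAX-1 repression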
DAX1 inh-2 = inhibits human nuclear receptor DAX1; HEK293 Gal4-DAX1 luciferase reporter, luminescence; inhibition, % at 6.75 µM; actives 0.99% (n = 340,000); AID 504766;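 active = inhibition above the mean over all tested compounds plus 3 SD, cut at about 4.2% in these data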;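 also: 0% = DAX1-transfected cells with DMSO and 100% = empty-vector control cells with DMSO; inhibition shows as a rise in luminescence from relieved DAX1 repression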
hgDAF12 conf = confirmation of H. glycines DAF-12 agonists; activation, % at 6.8 µM; actives 80% (n = 3,300); shares compounds with hgDAF-12 ag; HEK293 GAL4-hgDAF12 luciferase reporter, agonist mode; percent of butyrate response;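 active = mean activation over triplicate wells above the hit cutoff derived from the earlier primary screen, cut at about 11% in these data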;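 also: 0% = DMSO low control and 100% = 2 mM sodium butyrate high control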
LXRb DAF12 ctr = counter-screen for DAF-12 agonists: agonists of human LXR-beta; shares compounds with hgDAF-12 ag; 3,300 tested, under 10 active; AID 743051; activation, % at 6.8 µM; HEK293 Gal4-LXR luciferase reporter, 24 h;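 active = mean activation of the triplicate above a set limit carried over from the primary screen, none filed active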
Target sequence (P55055 whole entry, looked up, the tested form may be a part): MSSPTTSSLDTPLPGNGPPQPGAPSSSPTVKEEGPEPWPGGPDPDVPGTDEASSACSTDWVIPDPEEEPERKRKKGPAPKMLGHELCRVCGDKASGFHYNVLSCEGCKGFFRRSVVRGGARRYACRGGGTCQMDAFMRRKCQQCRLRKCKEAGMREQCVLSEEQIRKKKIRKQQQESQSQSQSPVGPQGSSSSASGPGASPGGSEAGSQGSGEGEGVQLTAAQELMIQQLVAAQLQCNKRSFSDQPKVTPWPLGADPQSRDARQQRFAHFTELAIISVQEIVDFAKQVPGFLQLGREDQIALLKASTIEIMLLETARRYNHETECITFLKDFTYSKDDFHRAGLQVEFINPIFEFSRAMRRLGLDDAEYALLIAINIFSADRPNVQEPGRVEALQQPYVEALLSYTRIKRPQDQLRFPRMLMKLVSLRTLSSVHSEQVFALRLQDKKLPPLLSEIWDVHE
Numbers without * were called inactive. The list is not random: actives were taken first. Their share in the collection is about 4.1%.

CCn1c(=O)n(CC(=O)N2CCN(C(C)=O)CC2)c(=O)c2ccccc21 was read as hgDAF-12 ag -1.5, ssDAF12 agonist -1.9, hcDAF12 agonist -3.4 and DAX1 inh-1 0.9.
Screening COc1ccc(O)c(C(=O)CC(=O)c2ccccc2C)c1 returned hgDAF-12 ag 23.1*, ssDAF12 agonist -0.5, hcDAF12 agonist 2.5, DAX1 inh-1 1.2, DAX1 inh-2 4.8*, hgDAF12 conf 10.2 and LXRb DAF12 ctr 0.6.
Cc1ccc(NC(=O)c2ccccc2F)nc1 was read as hgDAF-12 ag 13.6*, ssDAF12 agonist 0.3, hcDAF12 agonist 4.1, DAX1 inh-1 2.6, DAX1 inh-2 2.9, hgDAF12 conf 14.3* and LXRb DAF12 ctr 0.7.
`c1ccc(CSc2ncn(-c3ccccc3)n2)cc1` gave hgDAF-12 ag 13.9*, ssDAF12 agonist -0.3, hcDAF12 agonist 4.5, DAX1 inh-1 2.2, DAX1 inh-2 5.0*, hgDAF12 conf 19.3* and LXRb DAF12 ctr 0.7.
Screening c1ccc2c(c1)Cn1nnnc1-2 returned DAX1 inh-2 1.0.
For CC(=O)N1CCN(S(=O)(=O)c2cccc(C(=O)NC3CC3)c2)CC1 the results were hgDAF-12 ag 2.5, ssDAF12 agonist -1.5, hcDAF12 agonist -1.7, DAX1 inh-1 -0.5 and DAX1 inh-2 -0.8.
`Cc1c(C#N)c(O)n(CCO)c(=O)c1N=Nc1ccc(S(N)(=O)=O)cc1` gave hgDAF-12 ag -1.6, ssDAF12 agonist -1.9, hcDAF12 agonist -0.9, DAX1 inh-1 -1.4 and DAX1 inh-2 0.1.
`C=CCN1C(=O)c2n[nH]c(C(C)C)c2C1c1ccc2c(c1)OCO2` (stereo unspecified) gave hgDAF-12 ag -2.4, ssDAF12 agonist -0.9, hcDAF12 agonist -0.8 and DAX1 inh-1 1.5.
Screening Cc1ncoc1C(=O)N1CCc2c([nH]c3ccccc23)C1c1ccccc1F (stereo unspecified) returned hgDAF-12 ag 16.1*, ssDAF12 agonist 0.4, hcDAF12 agonist 3.4, DAX1 inh-1 0.6, DAX1 inh-2 -0.9, hgDAF12 conf 2.5 and LXRb DAF12 ctr 0.0.
`CC(C)C(=O)Nc1nc2cc3c(cc2s1)OCCO3` gave hgDAF-12 ag 13.3*, ssDAF12 agonist -0.9, hcDAF12 agonist 3.7, DAX1 inh-1 0.9, DAX1 inh-2 -3.0, hgDAF12 conf 7.4 and LXRb DAF12 ctr 0.6.
COc1cccc(N2CCN(C(=O)c3ccc4nc(N5CCCCC5)sc4c3)CC2)c1 was read as hgDAF-12 ag 21.2*, ssDAF12 agonist -0.3, hcDAF12 agonist 1.1, DAX1 inh-1 2.8, DAX1 inh-2 5.5*, hgDAF12 conf 7.8 and LXRb DAF12 ctr 0.3.
Cc1cc(/C=N/NC(=O)c2ccoc2C)cc(C)c1O was read as hgDAF-12 ag 18.4*, ssDAF12 agonist 0.1, hcDAF12 agonist 3.2, DAX1 inh-1 4.3*, DAX1 inh-2 4.8*, hgDAF12 conf 13.6* and LXRb DAF12 ctr 0.3.
Screening Cc1cc(C(=O)NCCc2ccccc2)ccc1[N+](=O)[O-] returned hgDAF-12 ag 13.3*, ssDAF12 agonist 0.2, hcDAF12 agonist 5.5, DAX1 inh-1 3.1, DAX1 inh-2 2.7, hgDAF12 conf 11.8* and LXRb DAF12 ctr 0.5.
`Cc1occc1C(=O)Nc1ccc(OCc2ccccc2)cc1` gave hgDAF-12 ag 14.1*, ssDAF12 agonist -0.2, hcDAF12 agonist 3.7, DAX1 inh-1 4.4*, DAX1 inh-2 0.1, hgDAF12 conf 18.6* and LXRb DAF12 ctr 0.4.
For CCOc1ccc(NC(=O)c2ccco2)cc1 the results were hgDAF-12 ag 15.0*, ssDAF12 agonist 0.1, hcDAF12 agonist 2.3, DAX1 inh-1 3.6, DAX1 inh-2 0.2, hgDAF12 conf 12.6* and LXRb DAF12 ctr 0.6.
For Cc1ccccc1-c1cc(=O)c2ccccc2o1 the results were hgDAF-12 ag 0.6, ssDAF12 agonist -1.5, hcDAF12 agonist -2.7, DAX1 inh-1 -0.2 and DAX1 inh-2 0.8.
Screening COc1cccc(COc2ccc3c(C)cc(=O)oc3c2)c1 returned hgDAF-12 ag 16.5*, ssDAF12 agonist -0.2, hcDAF12 agonist 2.7, DAX1 inh-1 2.7, DAX1 inh-2 3.2, hgDAF12 conf 14.3* and LXRb DAF12 ctr 0.6.
Screening COc1cccc2cc(-c3csc(CCn4nc(C)cc4C)n3)c(=O)oc12 returned hgDAF-12 ag -0.2, ssDAF12 agonist -1.4, hcDAF12 agonist -2.5, DAX1 inh-1 -0.2 and DAX1 inh-2 0.5.
Screening Cc1ccc(/C=N/NC(=O)c2cc(C)oc2C)cc1 returned hgDAF-12 ag 4.9, ssDAF12 agonist -1.4, hcDAF12 agonist -0.5 and DAX1 inh-1 0.4.
`OC(CCc1cccc(Cl)c1)c1cccs1` (stereo unspecified) gave hgDAF-12 ag 4.2, ssDAF12 agonist -1.6, hcDAF12 agonist 0.2, DAX1 inh-1 0.1 and DAX1 inh-2 0.9.
For C[C@@H]1ON(C)[C@H]2C[C@H]3c4cc(-c5cc6ccccc6o5)ccc4CCN3C[C@@H]12 the results were hgDAF-12 ag 13.4*, ssDAF12 agonist -0.2, hcDAF12 agonist 1.9, DAX1 inh-1 3.7*, hgDAF12 conf 7.9 and LXRb DAF12 ctr 0.4.
CCc1nc2cc3sc(CC)nc3cc2s1 was read as hgDAF-12 ag 15.5*, ssDAF12 agonist -0.1, hcDAF12 agonist 1.9, DAX1 inh-1 2.3, DAX1 inh-2 -0.1, hgDAF12 conf 13.4* and LXRb DAF12 ctr 0.7.
O=C(Nc1ccc(/C=C/c2nc3ccccc3o2)cc1)c1c(F)cccc1F was read as hgDAF-12 ag 16.0*, ssDAF12 agonist 0.0, hcDAF12 agonist 2.8, DAX1 inh-1 0.0, DAX1 inh-2 -0.1, hgDAF12 conf 18.9* and LXRb DAF12 ctr 0.8.
For Cc1onc(-c2ccccc2)c1C(=O)NN1CCOCC1 the results were hgDAF-12 ag -2.5, ssDAF12 agonist -1.3, hcDAF12 agonist -0.7, DAX1 inh-1 0.6 and DAX1 inh-2 2.4.
`Cc1ccc(C(=O)NCCC(=O)N2CCC3(CC2)NCCc2[nH]cnc23)cc1` gave hgDAF-12 ag 1.8, ssDAF12 agonist -0.6, hcDAF12 agonist 0.1, DAX1 inh-1 0.4 and DAX1 inh-2 0.6.
N/C(Cc1cccc2ccccc12)=N\OC(=O)c1cccs1 was read as DAX1 inh-2 0.8.
